Inconclusive results are not listed. The source made the active and inactive calls. Calls come from the whole dose curve; as a rule, active = well fitted curve in the direction sought with a large enough effect; inconclusive = small, poorly fitted or top-dose-only effect, or another doubt; inactive = no such curve, though single readings can be large; an effect the other way counts as inactive or inconclusive.

Lysine-specific demethylase 5B (Homo sapiens), sequence (Q9UGL1 whole entry, looked up): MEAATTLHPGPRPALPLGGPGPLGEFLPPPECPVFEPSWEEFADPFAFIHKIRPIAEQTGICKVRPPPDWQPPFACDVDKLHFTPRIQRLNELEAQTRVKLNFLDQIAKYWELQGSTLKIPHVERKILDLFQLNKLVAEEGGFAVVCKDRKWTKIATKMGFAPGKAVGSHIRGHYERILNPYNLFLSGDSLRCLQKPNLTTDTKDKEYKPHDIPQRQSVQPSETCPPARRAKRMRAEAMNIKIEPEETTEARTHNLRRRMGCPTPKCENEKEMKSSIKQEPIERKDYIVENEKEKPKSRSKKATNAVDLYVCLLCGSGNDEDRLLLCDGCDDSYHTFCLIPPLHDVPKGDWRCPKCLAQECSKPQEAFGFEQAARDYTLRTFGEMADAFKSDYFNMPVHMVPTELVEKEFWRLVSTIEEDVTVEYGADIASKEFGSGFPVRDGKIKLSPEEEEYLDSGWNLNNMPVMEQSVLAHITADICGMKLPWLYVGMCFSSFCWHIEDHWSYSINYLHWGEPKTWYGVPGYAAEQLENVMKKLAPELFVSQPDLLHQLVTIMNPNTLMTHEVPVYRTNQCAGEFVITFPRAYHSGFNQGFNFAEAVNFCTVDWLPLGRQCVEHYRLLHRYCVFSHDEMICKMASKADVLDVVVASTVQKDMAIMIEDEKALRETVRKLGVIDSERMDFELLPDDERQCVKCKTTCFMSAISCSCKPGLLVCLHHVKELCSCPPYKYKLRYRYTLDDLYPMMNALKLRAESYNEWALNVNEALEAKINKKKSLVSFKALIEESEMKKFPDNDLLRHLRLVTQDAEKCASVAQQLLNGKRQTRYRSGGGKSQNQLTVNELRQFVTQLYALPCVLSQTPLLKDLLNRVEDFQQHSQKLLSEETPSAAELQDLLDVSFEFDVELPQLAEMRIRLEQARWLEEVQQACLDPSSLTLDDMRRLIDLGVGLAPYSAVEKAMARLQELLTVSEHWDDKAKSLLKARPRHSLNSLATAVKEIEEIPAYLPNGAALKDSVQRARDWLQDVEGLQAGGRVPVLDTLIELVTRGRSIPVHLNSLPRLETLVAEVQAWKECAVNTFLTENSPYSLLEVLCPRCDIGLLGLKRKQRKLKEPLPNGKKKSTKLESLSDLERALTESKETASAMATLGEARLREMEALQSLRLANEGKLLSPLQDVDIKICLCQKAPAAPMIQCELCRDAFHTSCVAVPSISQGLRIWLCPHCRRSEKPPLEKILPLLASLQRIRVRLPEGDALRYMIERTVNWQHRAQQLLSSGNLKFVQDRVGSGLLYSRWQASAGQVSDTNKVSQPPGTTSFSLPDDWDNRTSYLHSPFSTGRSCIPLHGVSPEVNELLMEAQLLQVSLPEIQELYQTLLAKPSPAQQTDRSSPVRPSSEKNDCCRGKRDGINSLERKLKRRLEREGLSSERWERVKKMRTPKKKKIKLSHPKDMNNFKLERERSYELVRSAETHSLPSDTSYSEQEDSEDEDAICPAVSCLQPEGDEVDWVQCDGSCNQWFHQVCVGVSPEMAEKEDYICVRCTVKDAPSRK

One test concerns the target Lysine-specific demethylase 5B (Homo sapiens) (UniProt Q9UGL1). Description: Optimization screen for KDM5B Histone Demethylases FDH coupled qHTS against the LOPAC library (AID 1347166). The note with it: KDM5B demethylation, FDH-coupled NADH fluorescence (FDH is formaldehyde dehydrogenase); series mostly up to 57.5 µM. Summed up: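 KDM5BDeltaAP (200nM final) preincubated 10 min with compound, then 12.5uM H3K4Me3, 25uM a-ketoglutarate, ascorbate, Fe(II), NAD+ and FDH added; 50mM HEPES pH 7.5, 0.01% Tween-20. NADH fluorescence (340/450 nm) change over 30 min, room temperature.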
A general note: qHTS replaces the single test concentration by a dilution series.
Regarding `C[C@]12CCC(=O)C=C1CC[C@@H]1[C@@H]2[C@@H](O)C[C@@]2(C)[C@H]1CC[C@]2(O)C(=O)CO`, the compound was classed as inactive. Same read-out and setting: the value for `O=c1[nH]cnc2[nH]ncc12` was “inactive”. With `NS(=O)(=O)c1cc2c(cc1Cl)NC=NS2(=O)=O`, the compound was classed as inactive. The same measure, in the same setting: the value for `O=C1CCC(N2C(=O)c3ccccc3C2=O)C(=O)N1` (stereo not given) was “inactive”; that for `Cc1ccccc1C(OCCN(C)C)c1ccccc1` (stereo not given) was “inactive”. On the same count and under the same terms, the value for `CCN(CC)CCCC(C)Nc1ccnc2cc(Cl)ccc12` (stereo not given) was “inactive”; that for `NCCCC(N)(C(=O)O)C(F)F` (stereo not given) was “inactive”; that for `Cc1cn[nH]c1` was “inactive”. The same measure, in the same setting: as for `Clc1cccc(Cl)c1NC1=NCCN1`, the entry is “inactive”; as for `Cc1ccc(N(CC2=NCCN2)c2cccc(O)c2)cc1`, “inactive”.

For the compound `Nc1nc2ccc(OC(F)(F)F)cc2s1`, the result was inactive. Same read-out and setting: the value for `Cc1cnc(NC(=O)C2=C(O)c3ccccc3S(=O)(=O)N2C)s1` was “inactive”.

Tested on in the next test: not listed separately
Put plainly: HepG2 cells viability qHTS for Zika virus inhibitors (AID 1347168). The note with it: Zika counter-screen; series mostly up to 45.9 µM. Summed up:
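Counter-screen for cytotoxicity of hits from NS2B-NS3 protease qHTS. Overnight-attached cells (2.5 x 10^5 cells/mL, DMEM/4% FBS) were dosed in titration, incubated 24 to 48 hours, then assayed by CellTiter Glo.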
As to `CC(C)c1onc(-c2c(Cl)cccc2Cl)c1COc1ccc(/C=C/c2cccc(C(=O)O)c2)c(Cl)c1`, the outcome was inactive. The same measure, in the same setting: as for `CCN(CC)CCCC(C)Nc1ccnc2cc(Cl)ccc12` (stereo not given), the entry is “inactive”; as for `COc1ccccc1-c1cccc(-c2c(O)c3cc(C#N)c(Cl)cc3[nH]c2=O)c1`, “inactive”.

The values above are taken from PubChem BioAssay (NCATS).
